Measured values published in the antibiotic and cytotoxicity screens of Wong et al. (2023).
The campaign covered roughly 39,000 compounds. About 500 (1.3%) were called active. Shown is part of a subset that was picked to be rich in actives.

system: S. aureus RN4220; test: growth inhibition call (relative growth <= 0.2); settings: 50 µM

Structure (SMILES)	growth inhibition call
C[C@@H]1CN([C@H](C)CO)C(=O)c2cc(NC(=O)c3ccncc3)ccc2O[C@@H]1CN(C)Cc1ccc(C(=O)O)cc1	inactive
C[C@@H]1CN([C@@H](C)CO)C(=O)c2cc(NS(=O)(=O)c3ccc(F)cc3)ccc2O[C@H]1CN(C)C(=O)Nc1ccc(C(F)(F)F)cc1	inactive
CC(=O)c1c(C)nn(CC(=O)O)c1C	inactive
C[C@@H]1CCCCO[C@H](CN(C)C(=O)Nc2ccccc2)[C@H](C)CN([C@H](C)CO)C(=O)c2cc(NS(=O)(=O)c3ccc(Cl)cc3)ccc2O1	inactive
Cc1c2c(nn1C)CSCc1cc(n(C)n1)CSc1cc(c3ccccc3c1)OCCCc1c(C(=O)O)n(C)c3c-2c(Cl)ccc13	active
C[C@@H]1CN([C@H](C)CO)C(=O)c2cccc(NC(=O)C3CCCCC3)c2O[C@@H]1CN(C)C(=O)Nc1ccc(C(F)(F)F)cc1	active
CC(=O)Oc1ccccc1C(=O)Nc1ccccc1	inactive
C[C@@H]1CN([C@@H](C)CO)C(=O)c2cc(NC(=O)Nc3ccc4c(c3)OCO4)ccc2O[C@@H](C)CCCCO[C@@H]1CN(C)C(=O)C1CCCCC1	inactive
COc1ccc(NC(=O)Nc2ccc3c(c2)C(=O)N([C@@H](C)CO)C[C@@H](C)[C@H](CN(C)Cc2ccc(C(=O)O)cc2)OCCCC[C@H](C)O3)cc1	inactive
CCOC(=O)CC1=NNC(=N)SC1	inactive
CCCNC(=O)N(C)C[C@H]1Oc2cc(-c3ccccc3F)ccc2S(=O)(=O)N([C@@H](C)CO)C[C@H]1C	inactive
O=C(C[C@H]1CC[C@@H]2[C@H](COC[C@H](O)CN2C(=O)Nc2cc(Cl)cc(Cl)c2)O1)N1CCOCC1	inactive
CN(C)CC#Cc1ccc([C@H]2[C@@H](CO)N3C(=O)CN(C(=O)c4cccnc4)C[C@H]23)cc1	inactive
Cc1ccc(CN2CCN(CCO)CC2)o1	inactive
C[C@H]1CN([C@@H](C)CO)C(=O)c2cccc(NC(=O)C3CCCCC3)c2O[C@H]1CN(C)C(=O)Nc1ccc(C(F)(F)F)cc1	inactive
CN(C)c1cc(NC(=O)CNC(C)(C)C)c(O)c2c1C[C@H]1C[C@H]3[C@H](N(C)C)C(=O)C(C(N)=O)=C(O)[C@@]3(O)C(=O)[C@H]1C2=O	inactive
CNC(=O)Cc1ccccc1	inactive
CCCCCCCCCC(=O)N[C@H]1[C@H](Oc2c3cc4cc2Oc2ccc(cc2Cl)[C@@H](O[C@@H]2O[C@H](CO)[C@@H](O)[C@H](O)[C@H]2NC(C)=O)[C@@H]2NC(=O)[C@H](NC(=O)[C@@H]4NC(=O)[C@H]4NC(=O)[C@@H](Cc5ccc(c(Cl)c5)O3)NC(=O)[C@@H](N)c3ccc(O)c(c3)Oc3cc(O)cc4c3)c3ccc(O)c(c3)-c3c(O[C@H]4O[C@H](CO)[C@@H](O)[C@H](O)[C@@H]4O)cc(O)cc3[C@H](C(=O)O)NC2=O)O[C@H](CO)[C@@H](O)[C@@H]1O	active
Cc1ccc(CN)cc1Cl	inactive
NNC(=O)[C@@H]1C(c2ccccc2)[C@H]1C(=O)NN (stereo partly specified)	inactive
